# Legend:
# Experiment in all cases: DAPPL (digital affinity profiling via proximity ligation, sequencing); 10 mM Tris-HCl pH 7.5, 50 mM NaCl, 1 mM DTT, 4% glycerol, room temperature, 30 min; GST-TFs on glutathione beads, 16-mer random dsDNA library, 0.1% formaldehyde crosslink after washing; high values mean tight binding
# FLI1 = biological target: T1, FLI1 (Homo sapiens, UniProt Q01543 1-452); conditions: protein: recombinant; tags: N-terminal GST; dsDNA, one strand shown
# T1 sequence: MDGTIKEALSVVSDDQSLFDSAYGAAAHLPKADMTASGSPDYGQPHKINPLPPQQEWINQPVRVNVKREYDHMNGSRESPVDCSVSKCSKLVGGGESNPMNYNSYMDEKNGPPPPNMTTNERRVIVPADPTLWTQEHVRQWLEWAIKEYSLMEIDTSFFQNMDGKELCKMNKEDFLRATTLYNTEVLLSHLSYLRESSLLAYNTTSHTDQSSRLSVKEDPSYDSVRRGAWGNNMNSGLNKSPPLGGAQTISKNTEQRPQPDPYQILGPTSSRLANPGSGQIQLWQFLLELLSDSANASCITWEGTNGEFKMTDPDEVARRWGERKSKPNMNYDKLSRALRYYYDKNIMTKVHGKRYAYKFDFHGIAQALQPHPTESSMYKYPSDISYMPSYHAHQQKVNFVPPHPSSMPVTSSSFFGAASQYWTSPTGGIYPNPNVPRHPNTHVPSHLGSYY
# In short: (§1)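 The binding signal reported is, for every hexamer, its read frequency for a factor over its read frequency for the tag-only sample. Reads came from pools of yeast-expressed, GST-fused human transcription factors on glutathione beads, barcoded with DNA and mixed with that sample, which were incubated with 200 nmole of a random double-stranded 16-mer DNA library in Tris/NaCl/DTT/glycerol buffer at room temperature for 30 min. After washing, the pools were crosslinked with 0.1% formaldehyde, proximity-ligated with BsaI/T4 ligase for 1 h at 37 °C, PCR-amplified and sequenced on an Illumina NextSeq500.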
# ELK1 = biological target: T2, ELK1 (Homo sapiens, UniProt P19419 1-428); conditions: protein: recombinant; tags: N-terminal GST; dsDNA, one strand shown
# T2 sequence: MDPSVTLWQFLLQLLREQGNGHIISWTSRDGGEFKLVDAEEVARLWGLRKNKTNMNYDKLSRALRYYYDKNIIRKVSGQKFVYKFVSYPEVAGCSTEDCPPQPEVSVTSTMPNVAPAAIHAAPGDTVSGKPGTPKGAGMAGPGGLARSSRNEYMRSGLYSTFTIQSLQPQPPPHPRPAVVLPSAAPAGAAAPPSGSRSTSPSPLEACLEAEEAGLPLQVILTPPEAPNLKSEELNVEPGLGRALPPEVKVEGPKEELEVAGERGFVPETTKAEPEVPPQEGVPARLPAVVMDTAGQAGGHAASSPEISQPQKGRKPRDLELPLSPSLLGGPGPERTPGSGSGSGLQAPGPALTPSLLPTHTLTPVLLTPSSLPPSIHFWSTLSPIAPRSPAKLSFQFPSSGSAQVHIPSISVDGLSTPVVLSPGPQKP
# In short: as §1
# GABPA = biological target: T3, GABPA (Homo sapiens, UniProt Q06546 1-454); conditions: protein: recombinant; tags: N-terminal GST; dsDNA, one strand shown
# T3 sequence: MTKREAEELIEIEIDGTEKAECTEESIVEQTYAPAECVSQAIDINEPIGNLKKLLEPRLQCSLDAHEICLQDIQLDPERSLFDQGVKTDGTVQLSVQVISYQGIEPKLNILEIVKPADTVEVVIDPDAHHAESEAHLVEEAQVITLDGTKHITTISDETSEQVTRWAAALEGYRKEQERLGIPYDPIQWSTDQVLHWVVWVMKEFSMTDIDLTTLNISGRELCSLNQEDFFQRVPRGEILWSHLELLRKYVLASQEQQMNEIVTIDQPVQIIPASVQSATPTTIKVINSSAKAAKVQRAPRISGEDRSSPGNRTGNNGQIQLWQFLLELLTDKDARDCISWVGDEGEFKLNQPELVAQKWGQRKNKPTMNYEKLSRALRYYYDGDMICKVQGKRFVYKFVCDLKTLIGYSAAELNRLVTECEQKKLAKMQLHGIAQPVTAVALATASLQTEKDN
# In short: as §1
# ERG = biological target: T4, ERG (Homo sapiens, UniProt P11308 1-479); conditions: protein: recombinant; tags: N-terminal GST; dsDNA, one strand shown
# T4 sequence: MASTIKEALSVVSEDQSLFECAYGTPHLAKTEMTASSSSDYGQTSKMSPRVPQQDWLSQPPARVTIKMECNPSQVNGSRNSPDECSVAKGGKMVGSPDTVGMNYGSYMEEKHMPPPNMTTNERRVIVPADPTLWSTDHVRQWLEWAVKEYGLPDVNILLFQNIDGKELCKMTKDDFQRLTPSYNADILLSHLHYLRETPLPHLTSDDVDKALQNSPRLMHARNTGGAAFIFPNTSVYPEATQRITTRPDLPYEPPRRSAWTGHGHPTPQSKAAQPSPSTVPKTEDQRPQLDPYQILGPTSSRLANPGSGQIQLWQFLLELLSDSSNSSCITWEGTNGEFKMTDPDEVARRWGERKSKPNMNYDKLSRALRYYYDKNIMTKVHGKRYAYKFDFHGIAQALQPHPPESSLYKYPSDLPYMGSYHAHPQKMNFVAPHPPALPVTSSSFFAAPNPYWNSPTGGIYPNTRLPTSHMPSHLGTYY
# In short: as §1
# ELF1 = ELF1 (Homo sapiens, UniProt P32519 1-619); conditions: protein: recombinant; tags: N-terminal GST; dsDNA, one strand shown
# In short: as §1
# EHF = biological target: T5, EHF (Homo sapiens, UniProt Q9NZC4 1-300); conditions: protein: recombinant; tags: N-terminal GST; dsDNA, one strand shown
# T5 sequence: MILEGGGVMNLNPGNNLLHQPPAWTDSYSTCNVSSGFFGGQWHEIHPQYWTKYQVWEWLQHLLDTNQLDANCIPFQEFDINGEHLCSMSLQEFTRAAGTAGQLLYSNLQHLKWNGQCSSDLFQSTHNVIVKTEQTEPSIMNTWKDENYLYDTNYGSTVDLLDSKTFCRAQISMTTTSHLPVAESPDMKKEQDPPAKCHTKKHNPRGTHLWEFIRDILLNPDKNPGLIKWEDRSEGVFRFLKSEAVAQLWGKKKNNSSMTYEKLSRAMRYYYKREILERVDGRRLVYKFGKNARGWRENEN
# In short: as §1
# SPI1 = SPI1 (Homo sapiens, UniProt P17947 1-270); conditions: protein: recombinant; tags: N-terminal GST; dsDNA, one strand shown
# In short: as §1
# SPIB = SPIB (Homo sapiens, UniProt Q01892 1-262); conditions: protein: recombinant; tags: N-terminal GST; dsDNA, one strand shown
# In short: as §1
# ELK3 = biological target: T6, ELK3 (Homo sapiens, UniProt P41970 1-407); conditions: protein: recombinant; tags: N-terminal GST; dsDNA, one strand shown
# T6 sequence: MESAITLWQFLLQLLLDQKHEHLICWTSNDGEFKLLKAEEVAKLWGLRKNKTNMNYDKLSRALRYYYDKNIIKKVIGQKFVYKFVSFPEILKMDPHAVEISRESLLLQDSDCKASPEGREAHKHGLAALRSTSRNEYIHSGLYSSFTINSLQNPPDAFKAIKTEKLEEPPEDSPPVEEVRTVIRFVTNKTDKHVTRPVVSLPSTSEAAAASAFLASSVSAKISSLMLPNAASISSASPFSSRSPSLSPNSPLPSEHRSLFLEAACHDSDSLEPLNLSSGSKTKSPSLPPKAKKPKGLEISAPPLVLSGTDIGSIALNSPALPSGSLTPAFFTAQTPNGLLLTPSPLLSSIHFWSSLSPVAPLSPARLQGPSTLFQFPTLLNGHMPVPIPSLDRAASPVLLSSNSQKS
# In short: as §1
# FEV = biological target: T7, FEV (Homo sapiens, UniProt Q99581 1-238); conditions: protein: recombinant; tags: N-terminal GST; dsDNA, one strand shown
# T7 sequence: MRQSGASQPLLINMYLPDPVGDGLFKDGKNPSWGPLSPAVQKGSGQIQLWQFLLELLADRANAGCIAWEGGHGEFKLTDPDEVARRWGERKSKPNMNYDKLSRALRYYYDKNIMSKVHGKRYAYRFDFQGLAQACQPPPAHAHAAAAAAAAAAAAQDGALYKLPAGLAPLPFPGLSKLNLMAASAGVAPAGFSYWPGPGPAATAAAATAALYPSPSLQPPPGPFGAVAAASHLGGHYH
# In short: as §1
# ETV5 = ETV5 (Homo sapiens, UniProt P41161 1-510); conditions: protein: recombinant; tags: N-terminal GST; dsDNA, one strand shown
# In short: as §1
# HSF1 = HSF1 (Homo sapiens, UniProt Q00613 1-529); conditions: protein: recombinant; tags: N-terminal GST; chain copies: 3; dsDNA, one strand shown
# In short: as §1
# SPIC = biological target: T8, SPIC (Homo sapiens, UniProt Q8N5J4 1-248); conditions: protein: recombinant; tags: N-terminal GST; dsDNA, one strand shown
# T8 sequence: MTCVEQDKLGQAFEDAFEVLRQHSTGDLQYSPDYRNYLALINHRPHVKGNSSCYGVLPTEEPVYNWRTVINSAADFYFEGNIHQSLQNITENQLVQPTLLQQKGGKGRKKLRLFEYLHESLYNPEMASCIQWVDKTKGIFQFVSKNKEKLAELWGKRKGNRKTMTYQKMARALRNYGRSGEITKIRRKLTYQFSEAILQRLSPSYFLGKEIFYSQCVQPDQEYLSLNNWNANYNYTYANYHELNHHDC
# In short: as §1
# ELF4 = ELF4 (Homo sapiens, UniProt Q99607 1-663); conditions: protein: recombinant; tags: N-terminal GST; dsDNA, one strand shown
# In short: as §1
# ELK4 = biological target: T9, ELK4 (Homo sapiens, UniProt P28324-2 1-405); conditions: protein: recombinant; tags: N-terminal GST; dsDNA, one strand shown
# T9 sequence: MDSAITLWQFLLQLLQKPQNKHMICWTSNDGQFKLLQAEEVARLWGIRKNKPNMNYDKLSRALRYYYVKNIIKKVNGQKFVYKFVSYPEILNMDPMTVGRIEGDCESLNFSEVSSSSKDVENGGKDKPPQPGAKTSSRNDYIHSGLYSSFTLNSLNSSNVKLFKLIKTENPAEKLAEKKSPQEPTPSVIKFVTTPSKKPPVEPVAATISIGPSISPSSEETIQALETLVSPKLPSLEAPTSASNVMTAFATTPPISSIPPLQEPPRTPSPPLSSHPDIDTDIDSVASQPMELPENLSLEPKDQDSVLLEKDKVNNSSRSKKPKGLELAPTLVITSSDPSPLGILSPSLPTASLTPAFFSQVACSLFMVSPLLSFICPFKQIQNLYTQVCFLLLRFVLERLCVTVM
# In short: as §1
# ETV2 = biological target: T10, ETV2 (Homo sapiens, UniProt O00321 1-342); conditions: protein: recombinant; tags: N-terminal GST; dsDNA, one strand shown
# T10 sequence: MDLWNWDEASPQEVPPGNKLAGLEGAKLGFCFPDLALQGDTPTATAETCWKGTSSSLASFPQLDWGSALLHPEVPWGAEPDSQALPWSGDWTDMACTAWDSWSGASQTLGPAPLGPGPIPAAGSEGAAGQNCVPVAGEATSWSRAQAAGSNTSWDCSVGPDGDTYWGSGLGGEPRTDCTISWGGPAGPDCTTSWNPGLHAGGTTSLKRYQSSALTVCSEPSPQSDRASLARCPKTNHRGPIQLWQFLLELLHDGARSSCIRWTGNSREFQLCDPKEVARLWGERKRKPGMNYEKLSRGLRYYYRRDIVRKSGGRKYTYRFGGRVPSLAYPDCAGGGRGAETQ
# In short: as §1
# ELF3 = biological target: T11, ELF3 (Homo sapiens, UniProt P78545 1-371); conditions: protein: recombinant; tags: N-terminal GST; dsDNA, one strand shown
# T11 sequence: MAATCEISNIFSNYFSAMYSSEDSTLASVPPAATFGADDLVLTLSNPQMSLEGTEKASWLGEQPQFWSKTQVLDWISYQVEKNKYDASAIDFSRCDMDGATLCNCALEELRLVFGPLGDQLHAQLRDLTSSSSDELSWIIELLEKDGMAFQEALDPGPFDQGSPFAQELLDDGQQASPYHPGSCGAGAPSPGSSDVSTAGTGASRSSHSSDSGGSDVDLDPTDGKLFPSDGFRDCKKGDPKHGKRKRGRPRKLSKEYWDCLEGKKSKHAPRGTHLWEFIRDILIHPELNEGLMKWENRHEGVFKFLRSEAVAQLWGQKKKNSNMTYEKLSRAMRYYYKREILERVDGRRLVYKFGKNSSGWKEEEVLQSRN
# In short: as §1
# CRX = CRX (Homo sapiens, UniProt O43186 1-299); conditions: protein: recombinant; tags: N-terminal GST; dsDNA, one strand shown
# In short: as §1
# ETV1 = ETV1 (Homo sapiens, UniProt P50549 1-477); conditions: protein: recombinant; tags: N-terminal GST; dsDNA, one strand shown
# In short: as §1
# HSF1, sequence (Q00613 whole entry): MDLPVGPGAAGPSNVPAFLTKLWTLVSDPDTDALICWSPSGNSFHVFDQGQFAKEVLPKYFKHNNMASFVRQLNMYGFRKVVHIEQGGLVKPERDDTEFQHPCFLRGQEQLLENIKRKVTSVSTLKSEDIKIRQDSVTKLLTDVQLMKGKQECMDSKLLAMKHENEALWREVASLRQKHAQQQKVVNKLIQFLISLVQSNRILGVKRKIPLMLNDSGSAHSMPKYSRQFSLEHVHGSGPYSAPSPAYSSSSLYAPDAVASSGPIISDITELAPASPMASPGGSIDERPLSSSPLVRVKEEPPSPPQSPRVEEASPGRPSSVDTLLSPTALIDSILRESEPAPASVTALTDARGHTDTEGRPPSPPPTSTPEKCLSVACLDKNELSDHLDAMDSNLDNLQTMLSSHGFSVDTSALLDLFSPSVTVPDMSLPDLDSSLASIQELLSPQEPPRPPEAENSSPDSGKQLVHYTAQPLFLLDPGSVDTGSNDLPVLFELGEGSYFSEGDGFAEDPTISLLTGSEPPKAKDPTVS
# ETV1, sequence (P50549 whole entry): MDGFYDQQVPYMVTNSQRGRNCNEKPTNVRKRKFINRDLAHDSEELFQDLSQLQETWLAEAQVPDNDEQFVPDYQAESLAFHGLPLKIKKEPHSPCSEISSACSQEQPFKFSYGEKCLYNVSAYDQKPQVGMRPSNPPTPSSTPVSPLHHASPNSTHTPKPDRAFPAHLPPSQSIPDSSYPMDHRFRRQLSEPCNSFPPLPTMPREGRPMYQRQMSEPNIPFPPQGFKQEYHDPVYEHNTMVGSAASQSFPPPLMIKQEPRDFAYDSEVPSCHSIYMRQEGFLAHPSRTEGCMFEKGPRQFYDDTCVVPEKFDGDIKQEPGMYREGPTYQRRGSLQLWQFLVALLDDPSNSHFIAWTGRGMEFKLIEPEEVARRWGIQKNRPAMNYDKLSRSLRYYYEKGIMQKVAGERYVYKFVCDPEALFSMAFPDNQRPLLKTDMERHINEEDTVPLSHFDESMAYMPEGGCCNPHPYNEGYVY
# CRX, sequence (O43186 whole entry): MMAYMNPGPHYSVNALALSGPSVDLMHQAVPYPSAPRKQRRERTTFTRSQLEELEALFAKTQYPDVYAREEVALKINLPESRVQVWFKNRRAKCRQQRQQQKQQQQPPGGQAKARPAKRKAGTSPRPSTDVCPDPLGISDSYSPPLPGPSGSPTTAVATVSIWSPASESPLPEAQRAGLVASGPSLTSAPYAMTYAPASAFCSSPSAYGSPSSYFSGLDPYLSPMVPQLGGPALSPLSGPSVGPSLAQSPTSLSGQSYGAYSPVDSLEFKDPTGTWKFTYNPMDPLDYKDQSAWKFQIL
# ELF1, sequence (P32519 whole entry): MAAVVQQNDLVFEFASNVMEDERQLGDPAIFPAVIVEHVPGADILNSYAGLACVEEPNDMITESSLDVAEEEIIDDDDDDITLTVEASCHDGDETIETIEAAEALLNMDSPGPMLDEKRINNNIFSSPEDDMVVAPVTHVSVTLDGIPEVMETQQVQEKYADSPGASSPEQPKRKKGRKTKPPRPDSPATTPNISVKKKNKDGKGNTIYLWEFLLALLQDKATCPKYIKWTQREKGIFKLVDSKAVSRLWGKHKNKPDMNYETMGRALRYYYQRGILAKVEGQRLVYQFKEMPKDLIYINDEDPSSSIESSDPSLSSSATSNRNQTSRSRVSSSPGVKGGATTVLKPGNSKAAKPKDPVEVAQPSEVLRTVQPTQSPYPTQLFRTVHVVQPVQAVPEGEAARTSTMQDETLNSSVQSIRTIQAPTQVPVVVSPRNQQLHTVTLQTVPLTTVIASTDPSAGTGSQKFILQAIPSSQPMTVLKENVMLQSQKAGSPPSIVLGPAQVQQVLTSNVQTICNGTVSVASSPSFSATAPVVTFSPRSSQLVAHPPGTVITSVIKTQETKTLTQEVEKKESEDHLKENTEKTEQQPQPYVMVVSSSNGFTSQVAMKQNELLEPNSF
# SPIB, sequence (Q01892 whole entry): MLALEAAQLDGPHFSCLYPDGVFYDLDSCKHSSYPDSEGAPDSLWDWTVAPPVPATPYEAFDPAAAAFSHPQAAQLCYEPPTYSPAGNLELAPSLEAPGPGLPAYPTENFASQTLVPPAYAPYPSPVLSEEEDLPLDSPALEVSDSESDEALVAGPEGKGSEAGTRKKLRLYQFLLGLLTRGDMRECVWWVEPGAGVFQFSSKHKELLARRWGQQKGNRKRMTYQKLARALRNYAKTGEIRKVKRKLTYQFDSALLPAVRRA
# ELF4, sequence (Q99607 whole entry): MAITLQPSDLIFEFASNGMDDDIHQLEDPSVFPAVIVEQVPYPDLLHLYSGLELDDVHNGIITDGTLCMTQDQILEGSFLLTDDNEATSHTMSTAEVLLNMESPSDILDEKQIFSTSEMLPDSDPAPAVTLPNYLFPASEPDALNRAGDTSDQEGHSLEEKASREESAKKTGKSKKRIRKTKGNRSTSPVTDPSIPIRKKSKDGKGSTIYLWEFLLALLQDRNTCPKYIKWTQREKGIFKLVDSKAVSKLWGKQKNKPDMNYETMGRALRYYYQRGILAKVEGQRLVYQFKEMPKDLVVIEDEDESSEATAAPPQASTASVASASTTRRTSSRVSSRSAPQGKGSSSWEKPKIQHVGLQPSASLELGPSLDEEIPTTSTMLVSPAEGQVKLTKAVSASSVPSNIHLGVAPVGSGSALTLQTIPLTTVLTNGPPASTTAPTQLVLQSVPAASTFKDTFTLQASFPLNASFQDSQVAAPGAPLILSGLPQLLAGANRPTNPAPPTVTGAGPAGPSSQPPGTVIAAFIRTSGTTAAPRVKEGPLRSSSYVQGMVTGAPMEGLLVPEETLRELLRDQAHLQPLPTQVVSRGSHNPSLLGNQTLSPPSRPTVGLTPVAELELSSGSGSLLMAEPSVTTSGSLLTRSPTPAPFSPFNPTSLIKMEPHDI
# ETV5, sequence (P41161 whole entry): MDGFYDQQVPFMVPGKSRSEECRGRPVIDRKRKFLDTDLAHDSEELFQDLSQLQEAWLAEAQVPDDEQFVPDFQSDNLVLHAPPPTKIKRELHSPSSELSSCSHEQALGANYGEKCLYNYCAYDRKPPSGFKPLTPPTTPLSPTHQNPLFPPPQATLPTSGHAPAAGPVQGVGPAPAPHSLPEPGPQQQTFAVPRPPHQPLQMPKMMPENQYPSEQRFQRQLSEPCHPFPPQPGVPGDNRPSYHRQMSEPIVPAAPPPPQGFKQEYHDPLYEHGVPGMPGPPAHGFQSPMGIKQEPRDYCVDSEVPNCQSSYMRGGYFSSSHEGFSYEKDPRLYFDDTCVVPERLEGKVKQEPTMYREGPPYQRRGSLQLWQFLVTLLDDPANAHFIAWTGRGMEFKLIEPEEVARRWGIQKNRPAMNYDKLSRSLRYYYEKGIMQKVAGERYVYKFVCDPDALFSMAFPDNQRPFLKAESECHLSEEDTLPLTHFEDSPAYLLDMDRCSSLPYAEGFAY
sequence,measurement,setting,value
AACATT,binding signal,FLI1,"1.37 fold enrichment (6-mer frequency, TF over GST control)"
same,binding signal,ELK1,"1.26 fold enrichment (6-mer frequency, TF over GST control)"
same,binding signal,GABPA,"1.35 fold enrichment (6-mer frequency, TF over GST control)"
same,binding signal,ERG,"1.25 fold enrichment (6-mer frequency, TF over GST control)"
same,binding signal,ELF1,"1.29 fold enrichment (6-mer frequency, TF over GST control)"
same,binding signal,EHF,"1.33 fold enrichment (6-mer frequency, TF over GST control)"
same,binding signal,SPI1,"1.17 fold enrichment (6-mer frequency, TF over GST control)"
same,binding signal,SPIB,"1.34 fold enrichment (6-mer frequency, TF over GST control)"
same,binding signal,ELK3,"1.25 fold enrichment (6-mer frequency, TF over GST control)"
same,binding signal,FEV,"1.2 fold enrichment (6-mer frequency, TF over GST control)"
same,binding signal,ETV5,"1.31 fold enrichment (6-mer frequency, TF over GST control)"
same,binding signal,HSF1,"1.99 fold enrichment (6-mer frequency, TF over GST control)"
same,binding signal,SPIC,"1.21 fold enrichment (6-mer frequency, TF over GST control)"
same,binding signal,ELF4,"1.29 fold enrichment (6-mer frequency, TF over GST control)"
same,binding signal,ELK4,"1.31 fold enrichment (6-mer frequency, TF over GST control)"
same,binding signal,ETV2,"1.29 fold enrichment (6-mer frequency, TF over GST control)"
same,binding signal,ELF3,"1.33 fold enrichment (6-mer frequency, TF over GST control)"
same,binding signal,CRX,"1.34 fold enrichment (6-mer frequency, TF over GST control)"
same,binding signal,ETV1,"1.29 fold enrichment (6-mer frequency, TF over GST control)"
